Here are results for 8 compounds from PubChem BioAssay (Tox21).

Assay [1] in a line: qHTS assay to identify small molecule antagonists of the estrogen related receptor (ERR) signaling pathway from Tox21 library - cell viability counter screen (AID 1224834). Note: nearly all actives have a fitted effect of over 30% in size. Note: potency is the fitted concentration of half-maximal effect. In a few lines: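 Fluorescence from CellTiter-Fluor gives the viability read-out, taken 30 min after reagent addition. Before that, ERR cells seeded 6 h earlier were incubated with compounds for 17.5 h at 37 C.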

Assay [2] concerns the target Luciferin 4-monooxygenase (Photinus pyralis) (UniProt P08659). In words: qHTS assay to identify small molecule inhibitors of firefly luciferase (AID 1224835). Note: nearly all actives have a fitted effect of over 25% in size. In a few lines:
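Quantitative HTS format; KM concentrations of both substrates. Purified P. pyralis FLuc activity quantified from luminescence images.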

The nature of assay [3]: qHTS assay to identify small molecule agonists of the constitutive androstane receptor (CAR) signaling pathway - cell viability counter screen (AID 1224836). Note: nearly all actives have a fitted effect of over 45% in size. A digest of the protocol:
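Cell viability multiplexed with the CAR agonist screen: CellTiter-Fluor fluorescence after 23 hr at 37 C. HepG2-CYP2B6-hCAR cells got compounds at 15 concentrations with PK11195 at 0.75 uM final.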

Assay [4] is described as follows: qHTS assay to identify small molecule antagonists of the constitutive androstane receptor (CAR) signaling pathway - cell viability counter screen (AID 1224837). Note: nearly all actives have a fitted effect of over 45% in size. In a few lines:
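HepG2-CYP2B6-hCAR cells, 2500/well, 4 hr pre-incubation; compound titration, 15 conc.; CITCO 50 nM final; 23 hr, 37 C/5% CO2; CellTiter-Fluor, fluorescence intensity.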

Assay [5] concerns the target Nuclear receptor subfamily 1 group I member 3 (Homo sapiens) (UniProt Q14994). In words: qHTS assay to identify small molecule antagonists of the constitutive androstane receptor (CAR) signaling pathway (AID 1224838).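 Note: HepG2 cells stably expressing hCAR with CYP2B6 luciferase reporter stimulated by CITCO; nearly all actives have a fitted effect of over 40% in size.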 In a few lines: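 HepG2-CYP2B6-hCAR cells; 4 h pre-incubation; cpd (15 conc) + CITCO 50 nM final; 24 h, 37 C/5% CO2; ONE-Glo, luminescence.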
Assay [6] shares this target. In words: qHTS assay to identify small molecule agonists of the constitutive androstane receptor (CAR) signaling pathway (AID 1224839).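 For activation: HepG2 cells stably carrying human CAR and a CYP2B6 luciferase reporter.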 Note: nearly all actives have a fitted effect of over 15% in size. Note: potency is the fitted concentration of half-maximal effect. In a few lines:
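Luminescent ONE-Glo read-out after 24 hr, 37 C exposure of double-stable HepG2-CYP2B6-hCAR reporter cells to a 15-point compound series, in the presence of 0.75 uM PK11195 (final).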

The nature of assay [7]: qHTS assay to identify small molecule antagonists of the estrogen related receptor signaling pathway with the pleiotropic PPARgamma coactivator (PGC) from Tox21 10K library - cell viability counter screen (AID 1224840; active = well fitted cell-killing curve with a large enough effect in the repeat runs, not every such curve was filed as active; note: nearly all actives have a fitted effect of over 40% in size; note: potency is the fitted concentration of half-maximal effect). In a few lines:
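PGC/ERR cells, 2,000/well; 6 h pre-incubation 37 C/5% CO2; cpd in DMSO via pin tool; 17.5 h 37 C; CellTiter-Fluor, 30 min; fluorescence.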

Assay [8] addresses Thyrotropin receptor (Homo sapiens) (UniProt P16473). Briefly: qHTS assay to identify small molecule agonists of the thyroid stimulating hormone receptor (TSHR) signaling pathway (AID 1224843; calls by dose curve; note: nearly all actives have a fitted effect of over 45% in size). A digest of the protocol:
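Cell line HEK293 with TSHR; density 800/well. Exposure 30 min RT. Readout HTRF cAMP (cAMP-d2/anti-cAMP-cryptate), 1 h RT before reading.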

A short description of assay [9]: qHTS assay to identify small molecule agonists of the hypoxia (HIF-1) signaling pathway - cell viability counter screen (AID 1224844; calls by dose curve; note: nearly all actives have a fitted effect of over 50% in size; note: potency is the fitted concentration of half-maximal effect). A digest of the protocol: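 ME-180 HRE-bla cells, 2,000/well, 0.5% dialyzed FBS; 5 hr settle, 17 hr compound at 37C/5% CO2; CCF4-AM reporter read first, then CellTiter-Glo luminescence after 30 min RT.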
A short description of assay [10]: qHTS assay to identify small molecule agonists of H2AX (AID 1224845; active = well fitted activation curve with a large enough effect in the signal ratio in the repeat runs, not every such curve was filed as active; the % refers to the signal ratio). In a few lines:
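Wild-type CHO-K1 cells plated overnight, then exposed 3 hr at 37C to compounds at 15 concentrations (0.76% DMSO). Lysed, then HTRF anti-pH2AX(S139)-cryptate/anti-H2AX-d2 detection after 24 hr at room temperature; emissions 665 and 620 nm.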

Assay [11] can be described thus: qHTS assay to identify small molecule agonists of the hypoxia (HIF-1) signaling pathway (AID 1224846; active = well fitted activation curve with a large enough effect in the signal ratio in the repeat runs, not every such curve was filed as active; the % refers to the signal ratio). A digest of the protocol: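 Cell line: CellSensor HRE-bla ME-180; 2,000 cells/well; 0.5% dialyzed FBS; 5 h preincubation; DMSO compound pin transfer; 17 h, 37C, 5% CO2; CCF4-AM added; bla FRET signal scored for activation.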
Assay [12] is described as follows: qHTS assay to identify small molecule agonists of H2AX - cell viability counter screen (AID 1224847; calls by dose curve; note: top concentration of the series differs between compounds; nearly all actives have a fitted effect of over 30% in size). In a few lines: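 Counter-screen for viability: CellTiter-Glo ATP luminescence read after 3 h compound treatment (15-point titration, 0.76% DMSO final) of CHO-K1 cells at 37C, with 30 min room-temperature reagent incubation.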
Assay [13] in a line: qHTS RealTime-Glo MT Cell Viability Assay in HepG2 cells - 24 hour (AID 1224867). Note: nearly all actives have a fitted effect of over 50% in size. Note: potency is the fitted concentration of half-maximal effect. In a few lines:
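Tox21 10K library screened in qHTS format on HepG2 cells carrying RealTime-Glo reagents. Compounds were added after a 5 h preincubation, and the luminescent signal from continuous culture was measured repeatedly during 40 h treatment.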

A short description of assay [14]: qHTS RealTime-Glo MT Cell Viability Assay in HEK293 cells - 32 hour (AID 1224868). For activity change, negative = cytotoxic: top concentration of the series differs between compounds. Note: nearly all actives have a fitted effect of over 50% in size. Note: potency is the fitted concentration of half-maximal effect. A digest of the protocol:
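Luminescence generated by NanoLuc from substrate produced by living HEK293 cells served as the viability signal. Each value reflects the reading at its stated time point during continuous 40 h compound exposure at 37 C.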

A short description of assay [15]: A CellTox Green Cytotoxicity Assay to monitor cytotoxicity in HEK293 cells - 0 hour (AID 1224869). Note: nearly all actives have a fitted effect of over 50% in size. In a few lines:
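Nonlytic real-time cytotoxicity: HEK293 + CellTox Green reagent plated, 5 h preincubation, pintool compound addition (23 nL in DMSO), 37 C for 40 h, fluorescence measured at successive time points.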

Assay [16] in a line: qHTS RealTime-Glo MT Cell Viability Assay in HepG2 cells - 40 hour (AID 1224870). Note: nearly all actives have a fitted effect of over 50% in size. Note: potency is the fitted concentration of half-maximal effect. In a few lines: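 HepG2 cells mixed with RealTime-Glo MT reagents (NanoLuc plus cell-permeant prosubstrate) were seeded at 600 cells/well, incubated 5 h at 37 C/5% CO2, then pinned with compounds in DMSO; nonlytic luminescence tracked viability during 40 h treatment.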
Assay [17] is described as follows: qHTS assay to identify small molecule antagonists of the estrogen related receptor signaling pathway with the pleiotropic PPARgamma coactivator (PGC) from Tox21 10K library (AID 1224841; call rule not given here). A digest of the protocol:
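PGC/ERR cell line, 2,000 cells/well; 6 h pre-incubation 37 C/5% CO2; compounds (DMSO) pinned in; 18 h, 37 C; One-Glo, 30 min RT; luminescence.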

Assay [18] in a line: qHTS assay to identify small molecule agonists of the estrogen related receptor signaling pathway with the pleiotropic PPARgamma coactivator (PGC) from Tox21 10K library (AID 1224842). Note: nearly all actives have a fitted effect of over 15% in size. A digest of the protocol: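 PGC/ERR reporter cells (NTP line) were seeded 2,000 per well, rested 6 h at 37 C/5% CO2, then pin-dosed with compounds in DMSO for 18 h at 37 C; luciferase read by One-Glo luminescence after 30 min at room temperature.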

Assay [19] can be described thus: qHTS assay to identify small molecule antagonists of the estrogen related receptor (ERR) signaling pathway from Tox21 library (AID 1224848). Note: nearly all actives have a fitted effect of over 50% in size. Note: potency is the fitted concentration of half-maximal effect. In a few lines:
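Screening used an ERR reporter line supplied by NTP, exposed for 18 h at 37 C to library compounds delivered in DMSO. Signal was luciferase luminescence developed with ONE-Glo at room temperature for 30 min.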

A short description of assay [20]: qHTS assay to identify small molecule agonists of the estrogen related receptor (ERR) signaling pathway from Tox21 library (AID 1224849; calls by dose curve; note: nearly all actives have a fitted effect of over 15% in size). Particulars: ERR reporter cell line, ONE-Glo luciferase, 18 h; at 92.4 µM (top of the series). A digest of the protocol:
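ERR cells, 6 h pre-incubation 37 C/5% CO2; cpd in DMSO pinned; 18 h 37 C; ONE-Glo added, 30 min RT; luminescence read. Agonist mode, qHTS.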

Values without a mark were called inactive. Inconclusive results are not listed. The source made the active and inactive calls. Unless noted, calls come from the whole dose curve; as a rule, active = well fitted curve in the direction sought with a large enough effect in the repeat runs; inconclusive = weak or mixed curves; inactive = no such curve, though single readings can be large; an effect the other way counts as inactive or inconclusive.
% is set by controls: 0 for no effect and ±100 for the full control effect.

Chain of Nuclear receptor subfamily 1 group I member 3 (Homo sapiens) (Q14994 whole entry, looked up): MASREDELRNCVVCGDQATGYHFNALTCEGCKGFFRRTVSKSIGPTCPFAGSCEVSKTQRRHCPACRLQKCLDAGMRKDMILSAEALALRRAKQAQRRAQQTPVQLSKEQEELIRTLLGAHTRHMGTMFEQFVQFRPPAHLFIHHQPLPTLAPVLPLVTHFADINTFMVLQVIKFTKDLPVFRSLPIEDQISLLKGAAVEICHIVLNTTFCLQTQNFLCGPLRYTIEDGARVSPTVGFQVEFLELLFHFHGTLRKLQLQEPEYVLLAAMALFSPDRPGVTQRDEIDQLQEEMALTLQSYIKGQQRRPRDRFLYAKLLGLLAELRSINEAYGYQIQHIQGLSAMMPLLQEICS
Chain of Luciferin 4-monooxygenase (Photinus pyralis) (P08659 whole entry, looked up): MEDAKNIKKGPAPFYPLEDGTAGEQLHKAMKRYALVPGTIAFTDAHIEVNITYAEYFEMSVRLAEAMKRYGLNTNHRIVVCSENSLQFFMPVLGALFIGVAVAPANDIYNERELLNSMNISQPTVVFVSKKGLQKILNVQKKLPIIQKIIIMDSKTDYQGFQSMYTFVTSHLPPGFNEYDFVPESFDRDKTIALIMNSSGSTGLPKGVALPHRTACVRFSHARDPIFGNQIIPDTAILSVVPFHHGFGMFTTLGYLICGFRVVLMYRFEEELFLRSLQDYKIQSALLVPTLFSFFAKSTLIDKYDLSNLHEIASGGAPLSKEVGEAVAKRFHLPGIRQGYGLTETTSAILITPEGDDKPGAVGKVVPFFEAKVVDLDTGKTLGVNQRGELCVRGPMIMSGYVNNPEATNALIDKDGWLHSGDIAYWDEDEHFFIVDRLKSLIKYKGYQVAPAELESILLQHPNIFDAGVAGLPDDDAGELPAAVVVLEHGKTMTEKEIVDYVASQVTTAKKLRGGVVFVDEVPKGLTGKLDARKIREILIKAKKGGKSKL
Chain of Thyrotropin receptor (Homo sapiens) (P16473 whole entry, looked up): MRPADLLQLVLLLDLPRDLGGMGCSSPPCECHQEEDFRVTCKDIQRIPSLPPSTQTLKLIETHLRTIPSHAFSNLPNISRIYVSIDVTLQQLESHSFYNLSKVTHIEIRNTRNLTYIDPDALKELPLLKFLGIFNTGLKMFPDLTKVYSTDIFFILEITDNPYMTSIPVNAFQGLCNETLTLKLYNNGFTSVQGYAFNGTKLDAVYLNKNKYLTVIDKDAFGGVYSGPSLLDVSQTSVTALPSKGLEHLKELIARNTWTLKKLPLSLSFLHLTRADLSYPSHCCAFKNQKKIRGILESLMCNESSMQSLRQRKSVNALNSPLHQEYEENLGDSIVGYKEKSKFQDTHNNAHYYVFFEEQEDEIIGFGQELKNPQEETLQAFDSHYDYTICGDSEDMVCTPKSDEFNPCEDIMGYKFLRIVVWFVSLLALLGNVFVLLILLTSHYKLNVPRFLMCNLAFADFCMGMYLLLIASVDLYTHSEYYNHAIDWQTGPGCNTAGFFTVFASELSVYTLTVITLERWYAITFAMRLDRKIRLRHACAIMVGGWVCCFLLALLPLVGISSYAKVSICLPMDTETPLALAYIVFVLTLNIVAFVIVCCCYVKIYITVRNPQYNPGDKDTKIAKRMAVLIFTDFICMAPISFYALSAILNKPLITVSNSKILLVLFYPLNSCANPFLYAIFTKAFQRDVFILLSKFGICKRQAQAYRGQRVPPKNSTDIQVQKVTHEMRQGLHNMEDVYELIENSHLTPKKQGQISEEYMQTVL

As for `O=[N+]([O-])c1ccc(F)c(Cl)c1`, the Potency result in assay [1], in [2], in [3], in assay [4], in assay [5] and in assay [6] was “inactive” in each case. Also, the Potency entry in assay [7], in assay [8], in [9], in assay [10], in assay [11] and in [12] was “inactive” each time. Further, the Potency entry in assay [13], in assay [14], in assay [15] and in [16] was “inactive” each time.
As for `Cc1c(C)c([N+](=O)[O-])c(C(C)(C)C)c([N+](=O)[O-])c1C`, the Potency entry in [1], in [2], in assay [3], in assay [4], in [5] and in assay [7] was “inactive” throughout. In addition, the Potency result in assay [17], in assay [18], in [10], in assay [11], in [19] and in assay [13] was “inactive” throughout. Also, the Potency result in assay [14], in assay [15] and in assay [16] was “inactive” each time. Further, the Potency in assay [6] is 27.3 µM (active). Moreover, the activity change, positive = activation in assay [20] is -6.21%.
Take `C=C(C)c1cccc(C(=C)C)c1`: the Potency result in assay [1], in [2], in assay [3], in [4], in [5] and in assay [6] was “inactive” in each case. Moreover, the Potency entry in assay [7], in [8], in assay [9], in assay [10], in [11] and in assay [12] was “inactive” in each case. Further, the Potency result in assay [13], in assay [14] and in [16] was “inactive” each time.
Regarding `CC(=O)OCC=C(C)C`, the Potency result in [1], in assay [2], in [3], in assay [4], in assay [5] and in assay [6] was “inactive” each time. Also, the Potency entry in assay [7], in [8], in assay [10], in assay [11], in assay [12] and in assay [13] was “inactive” each time. Further, the Potency result in assay [14], in assay [15] and in [16] was “inactive” throughout.
In the case of `ClCCl`, the Potency entry in [1], in [2], in [3], in [4], in assay [5] and in assay [6] was “inactive” in each case. For the same compound, the Potency entry in assay [7], in assay [9], in assay [10], in [11], in [12] and in assay [13] was “inactive” each time. Also, the Potency entry in [14], in assay [15] and in [16] was “inactive” throughout.
With `C=CC(=O)OCCOC(=O)C=C`, the Potency entry in [1], in assay [2], in [3], in assay [4], in assay [5] and in [6] was “inactive” in each case. Further, the Potency result in assay [7], in assay [8], in assay [12], in assay [13], in assay [15] and in assay [16] was “inactive” each time. Further, the Potency in assay [9] is 24.5 µM (active); in assay [14] it was 43.6 µM (active).
As to `CCOC(=O)c1ccc(C2CCC(NC[C@H](O)COc3ccc(O)c(NS(C)(=O)=O)c3)CC2)cc1` (stereo not given in full), the Potency was 63.3 µM (active) in [1]; 63.3 µM (active) in [7]; 56.4 µM (active) in [19]; 45.2 µM (active) in assay [13]; 20.2 µM (active) in [14]; 50.7 µM (active) in assay [16]. In addition, the Potency result in assay [2], in [3], in assay [4], in assay [5], in assay [17] and in assay [18] was “inactive” throughout. Moreover, the Potency result in assay [11] was “inactive”. The activity change, positive = activation in assay [20] was -46.8%.
As to `C[C@H]1NCc2cc(-c3ccc4c(=O)c(C(=O)O)cn(C5CC5)c4c3OC(F)F)ccc21`, the viability change, negative = cytotoxic was -0.362% [at 19 µM] in assay [1], 8.47% [at 19 µM] in [3] and 5.39% [at 19 µM] in assay [7]. Also, the activity change, negative = inhibition in assay [2] is -0.0227% [at 23.6 µM]. For the same compound, the activity change, negative = cytotoxicity in [4] is -0.799% [at 19 µM]; in assay [9] it was 6.72% [at 15.8 µM]; in assay [13], -15.8% [at 15.8 µM]. In assay [5], the activity, negative = inhibition is 10.2% [at 19 µM]. Further, the activation in [6] is -2.33% [at 19 µM]; in assay [8], 2.59% [at 19 µM]; in [11] it was 0.068% [at 15.8 µM]. The activation (H2AX phosphorylation) in assay [10] is 4.25% [at 31.6 µM]. The activity change, negative = cytotoxic in [14] was -6.15% [at 15.8 µM]. The cytotoxicity in assay [15] was 0.0457% [at 15.8 µM].
